Test results from PubChem BioAssay AID588742 (Southern Research Specialized Biocontainment Screening …, 2011).
Screen size: about 1,800 compounds; about 410 (23%) were called active. How the calls were made is not given here. Not all results are given here. Entries with a potency or affinity are not part of this list.

Experiment: Vero cell cytotoxicity, cytotoxicity control for flavivirus capping enzyme inhibitors (AID 588742)
Conditions: Vero cells viability, cytotoxicity counter-screen; series mostly up to 40 µM; viability: at the top concentration

Structure (SMILES) | viability
Cc1ccc(C2c3sc(=O)[nH]c3SC3C(=O)NC(=O)C32)cc1 (stereo unspecified) | 98.6% (inactive)
COc1cccc(/C=C2\SC(=S)N(NS(=O)(=O)c3ccc(C)cc3)C2=O)c1OC | 86.8% (inactive)
CC1(C)CC(=O)C(C(c2ccc(Br)cc2)C2C(=O)CC(C)(C)CC2=O)C(=O)C1 | 96.5% (inactive)
CC1=NN(Cc2ccccc2)C(=O)C1C(c1ccccc1)C(C#N)C#N (stereo unspecified) | 88.9% (inactive)
CCOc1ccccc1NC(=O)CN1C(=O)COc2ccc(S(=O)(=O)N3CCOCC3)cc21 | 101% (inactive)
Cc1cc(OCC(=O)NC2CCN(Cc3ccccc3)CC2)c2c(C)c(C)c(=O)oc2c1 | 101% (inactive)
O=C1ON=C(c2cccc([N+](=O)[O-])c2)/C1=C/c1ccc(O)cc1 | 80.4% (inactive)
O=C1/C(=C/c2ccc(C(=O)O)cc2)CCC/C1=C\c1ccc(C(=O)O)cc1 | 114% (inactive)
O=C(O)c1cccc(N2C(=O)C=CC2=O)c1 | 107% (inactive)
Cc1ccc([C@H]2C(C(=O)O)=CC[C@@H](c3ccc(Cl)c(Cl)c3)N2S(=O)(=O)c2ccc(C)cc2)cc1 | 84.2% (inactive)
O=C(COc1ccccc1/C=C\c1[nH]c(=O)[nH]c(=O)c1[N+](=O)[O-])Nc1ccccc1 | 109% (inactive)
CCOC(=O)CC1=NN(c2ccccc2)C(=O)/C1=C\c1ccc(OC)cc1OC | 94.6% (inactive)
CCOC(=O)c1c2c(c(=S)n(-c3ccccc3)c1N)CCC2 | 82.2% (inactive)
O=S(=O)(Nc1nc(-c2sccc2Cl)cs1)c1cc(Cl)ccc1Cl | 99.7% (inactive)
Fc1cccc(Cl)c1CNc1ccc(N2CCCC2)cc1 | 84.4% (inactive)
CCN1C(=NCc2ccccc2)N[C@@H](c2ccccc2)[C@H](C(=O)OC)[C@H]1C | 97.6% (inactive)
O=C(Cc1ccc(Br)cc1)Nc1ccc2[nH]ncc2c1 | 90.6% (inactive)
CN(CCO)c1cc(Sc2nc3ccccc3s2)c2nonc2c1[N+](=O)[O-] | 98.6% (inactive)
O=c1cc(-c2ccccc2)[nH]c2[nH]n(-c3ccccc3)c(=O)c12 | 97% (inactive)
Cc1ccc(C)c(S(=O)(=O)Nc2ccccc2C(=O)Nc2ccc(S(=O)(=O)Nc3ncccn3)cc2)c1 | 102% (inactive)
O=C(O)c1ccc(Cl)c(S(=O)(=O)Nc2ccccc2C(=O)Nc2ccc(Cl)cc2)c1 | 94.1% (inactive)
CC(=C\c1ccccc1)/C=C1/SC(=S)N(C(C(=O)O)C(C)C)C1=O (stereo unspecified) | 99.2% (inactive)
Oc1cccc(/C=N/N=C/c2cccc(O)c2O)c1O | 86.5% (inactive)
Cc1cc(C(=O)N/N=C/c2ccc(O)c(O)c2O)c(C)n1-c1ccccc1 | 85% (inactive)
CCN(CC)S(=O)(=O)c1cccc(C(=O)N/N=C/c2ccc(O)c(O)c2O)c1 | 99.8% (inactive)
Oc1ccc(/C=N/N2CCCCC2)c(O)c1O | 96% (inactive)

Structure (SMILES) | viability
O=C1N=c2ccccc2=C1c1sc(=S)n(NC(=O)c2cccc(O)c2)c1O | 99.3% (inactive)
CC1=NN(c2ccc(C)cc2C)C(=O)C1C(c1ccccc1)C1C(=O)N(c2ccc(C)cc2C)N=C1C (stereo unspecified) | 92.2% (inactive)
O=C(O)c1ccccc1-c1ccccc1C(=O)Nc1ccc2c(c1)oc(=O)c1ccccc12 | 108% (inactive)
Cc1cc(C)c(C(=O)COc2cccnc2[N+](=O)[O-])cc1C | 99% (inactive)
COc1ccc(/C=N/NC(=O)c2nn(-c3ccccc3)c(=O)c3c(N)scc23)cc1 | 94% (inactive)
Nc1scc2c(C(=O)N/N=C/c3ccc(Cl)cc3)nn(-c3ccccc3)c(=O)c12 | 94% (inactive)
Cc1[nH]c(=O)c(C#N)c(C)c1CCC(=O)Nc1cc(S(C)(=O)=O)ccc1Cl | 105% (inactive)
N#Cc1c([N+](=O)[O-])cc([N+](=O)[O-])cc1S(=O)(=O)Cc1ccccc1 | 96.8% (inactive)
CSc1nc(SCC(=O)O)c2sc3nc(-c4ccccc4)c4c(c3c2n1)CCC4 | 95.7% (inactive)
CCCS(=O)(=O)c1nc(S(=O)(=O)c2ccc(C)cc2)c(N2CCC(O)CC2)s1 | 103% (inactive)
O=C(O)c1cccc2c1C(=O)c1ccc(-c3ccc(F)cc3OCc3ccccc3)cc1S2(=O)=O | 109% (inactive)
Cc1nc(N2C(=O)C(=O)/C(=C(/O)c3ccccc3)C2c2ccco2)sc1C (stereo unspecified) | 85% (inactive)
CCCOc1ccc(/C=C2/C(=O)ON=C2C)cc1OCC | 105% (inactive)
C=CCOc1ccc(/C=C2/C(=O)ON=C2C)cc1OCC | 102% (inactive)
CCc1cc(=O)oc2cc(OCC(=O)NCCCn3ccnc3)c(Cl)cc12 | 98.5% (inactive)
CC1(C)CC(=O)C(=Cc2cn(CCC#N)nc2-c2ccc(F)cc2)C(=O)C1 | 105% (inactive)
CCOc1cc(/C=C2\NC(=O)NC2=O)cc([N+](=O)[O-])c1O | 112% (inactive)
COc1ccccc1NC(=O)NNC(=O)c1cc2ccccc2cc1O | 84.9% (inactive)
COc1ccc2c(c1)Cc1cc(NC(=O)c3ccccc3-c3ccccc3C(=O)O)ccc1-2 | 95.3% (inactive)
O=C(NCCCl)NNC(=O)c1cc2ccccc2cc1O | 94.7% (inactive)
COc1ccc(NC(=O)Nc2c(O)ccc3ccccc23)cc1 | 94.1% (inactive)
O=C1c2ccccc2C(O)(c2ccccc2)N1c1ccc([N+](=O)[O-])cc1Cl (stereo unspecified) | 90.8% (inactive)
CCC1(C)Cc2c(sc3[nH]c(=O)[nH]c(=O)c23)CS1 (stereo unspecified) | 104% (inactive)
CC1(C)Cc2c(sc3nc4n(-c5ccccc5)c(=O)c(CCC(=O)O)nn4c(=O)c23)CO1 | 108% (inactive)
CCOc1cc(/C=N/N=C2/NC(=O)C(CC(=O)O)S2)ccc1OCc1ccccc1Cl (stereo unspecified) | 100% (inactive)
COc1ccccc1N1CCN(/N=C/c2cccc(OC)c2O)CC1 | 99.3% (inactive)

Structure (SMILES) | viability
CCOc1ccccc1CNc1ccc(O)cc1 | 96.2% (inactive)
Oc1ccc(NCc2ccccc2OCc2ccccc2F)cc1 | 97.6% (inactive)
COC(=O)C1=CN(c2cccc(C)c2)C=C(C(=O)OC)C1c1cc(OC)c(O)c([N+](=O)[O-])c1 | 96.7% (inactive)
COc1ccc(/C=c2\sc3nc(=O)c(C)nn3c2=O)c(OC)c1 | 100% (inactive)
CCOC(=O)c1c(/N=C/c2cccc([N+](=O)[O-])c2O)sc(C)c1C | 105% (inactive)
C=CCOC(=O)C1=C(C)N=c2s/c(=C3\C(=O)N(CC(=O)O)c4ccccc43)c(=O)n2C1c1ccc(OC)cc1 (stereo unspecified) | 105% (inactive)
Cc1ccc(S(=O)(=O)Nn2c(C)ccc2C)cc1 | 97.7% (inactive)
Cc1ccc(C(c2c(O)nc3n(c2=O)CCS3)c2c(O)nc3n(c2=O)CCS3)cc1 | 97.4% (inactive)
NS(=O)(=O)c1ccc(N=Nc2c(O)c(C(=O)O)cc3ccccc23)cc1 | 117% (inactive)
CC(=O)N1c2ccc(S(=O)(=O)N(C)CC(=O)NCc3ccc(C)cc3)cc2CC1C (stereo unspecified) | 89.4% (inactive)
COc1cc(/C=C/c2[nH]c(=O)[nH]c(=O)c2[N+](=O)[O-])cc([N+](=O)[O-])c1O | 92.2% (inactive)
CCCOc1ccc(C(=O)N/N=C/c2ccc(-c3ccc(S(=O)(=O)Nc4ncccn4)cc3)o2)cc1 | 97.5% (inactive)
O=C(/C=C/Nc1ccc(S(=O)(=O)Nc2ncccn2)cc1)c1cccs1 | 106% (inactive)
O=C1NN(c2ccccc2)C(=O)/C1=C/c1ccc(-c2ccc(C(=O)O)cc2)o1 | 108% (inactive)
Nc1nc2ncc(C(=O)c3cc(Cl)cc(Cl)c3O)cc2s1 | 95.3% (inactive)
C=CCn1c(=O)c(CCC(=O)Nc2ccc(N3CCOCC3)cc2)nc2cc(C(F)(F)F)ccc21 | 90.6% (inactive)
CC1(OC(=O)c2ccco2)C(=O)C=C2C=C(C3CC3)OC=C2C1=O (stereo unspecified) | 96.2% (inactive)
O=C(CCC1CCCC1)NNC(=O)c1cc2ccccc2cc1O | 87.1% (inactive)
O=C(NC1CCCCC1)c1cc2ccccc2cc1O | 94.5% (inactive)
C/C(=N/NC(=O)c1cc(O)c(O)c(O)c1)c1ccc([N+](=O)[O-])cc1 | 99.6% (inactive)
Cc1cc(C)c2nc(N3C(=O)C(O)=C(C(=O)c4ccco4)C3c3ccc(O)cc3)sc2c1 (stereo unspecified) | 96.7% (inactive)
O=C(CNS(=O)(=O)c1ccc2ccccc2c1)OCC(=O)c1ccc(Br)s1 | 93.8% (inactive)
O=C(c1ccccc1)c1ccc(OCC(O)CN2CCN(S(=O)(=O)N3CCCCC3)CC2)cc1 (stereo unspecified) | 87.1% (inactive)
CC(C)c1ccc(Nc2ccc(C(=O)O)cc2[N+](=O)[O-])cc1 | 101% (inactive)
CCc1nnc(N/N=C/c2ccc(N3CCC(C)CC3)c([N+](=O)[O-])c2)n1N | 89.8% (inactive)
COc1ccc(C2CC(c3ccccc3)=NN2c2ccc(Cl)c(C(=O)O)c2)cc1 (stereo unspecified) | 91.2% (inactive)

Structure (SMILES) | viability
O=C(CCN1C(=O)/C(=C\C=C\c2ccccc2)SC1=S)Nc1ccccc1C(=O)O | 95.4% (inactive)
O=C1CCC/C(=N/Nc2ccc(Cl)cc2)C1 | 89.1% (inactive)
COc1cc(C2C(C#N)=C(N)OC3=C2C(=O)CC(C)(C)C3)c([N+](=O)[O-])cc1OC (stereo unspecified) | 108% (inactive)
Cc1[nH]c2ccccc2c1C1=CC(=O)C=CC1=O | 89.9% (inactive)
COc1ccc2c([N+](=O)[O-])c(Cl)[nH]c2c1 | 104% (inactive)
CC(=O)N1CCN(c2ccc(NCc3ccc(Br)o3)cc2)CC1 | 106% (inactive)
Cc1nc2nc(-c3cccs3)cn2nc1C | 95.6% (inactive)
CCCCCCCC1=NN(c2ccc(S(=O)(=O)O)cc2)C(=O)C1N=O (stereo unspecified) | 100% (inactive)
COC(=O)c1ccc(N2NC(=O)/C(=C/c3ccc(OC)c(OC)c3)C2=O)cc1 | 98.2% (inactive)
O=C1NN(c2ccccc2)C(=O)/C1=C\c1cccc(OC(=O)c2cccs2)c1 | 103% (inactive)
Cc1nc2ccccc2c(=O)n1/N=C/c1ccc(O)c(O)c1O | 99.3% (inactive)
Cc1cccc(N/N=C/c2ccc(O)c(O)c2O)c1 | 103% (inactive)
Oc1ccc(/C=N/N2CCOCC2)c(O)c1O | 102% (inactive)
COCCNC(=O)Nc1ccc2nc(-c3ccco3)c(-c3ccco3)nc2c1 | 102% (inactive)
CN=c1scc(C)n1/N=C/c1ccc(O)c(O)c1O | 95.4% (inactive)
C#CCOc1ccc(/C=C2/C(=O)ON=C2C)cc1Cl | 98.1% (inactive)
O=C1CCNc2cc3ccccc3cc21 | 83.9% (inactive)
COc1ccc(C2C(C#N)=C(N)Oc3c2c(C)nn3-c2ccccc2)cc1Cn1nc(C)c([N+](=O)[O-])c1C (stereo unspecified) | 94.7% (inactive)
O=c1[nH]n2c(=O)c3c([nH]c2c1N=Nc1cccc(C(F)(F)F)c1)CCCC3 | 101% [at 20 µM] (inactive)
O=c1oc2ccccc2c(O)c1/C=C1\C=Nc2ccccc21 | 91.5% (inactive)
CCOc1ccc(N2C(=O)C(Cl)=C(N3CCOCC3)C2=O)cc1 | 98.1% (inactive)
COC(=O)c1c(C)c2c(C)cc3ccccn3c-2c1C(=O)OC | 101% (inactive)
Cc1c(CCC(=O)O)c(=O)oc2c(C)c(OCc3cc4c(cc3Cl)OCO4)ccc12 | 94.4% (inactive)
